± gives the standard deviation of the averaged measurements. Targets with the largest changes are over-represented here; the source holds about 6,200 in all.
Compound: Nc1ncnc2c1ncn2[C@@H]1O[C@H](COP(=O)(O)OP(=O)(O)NP(=O)(O)O)[C@@H](O)[C@H]1O [adenylyl imidodiphosphate]
Assay: NP40-soluble protein abundance relative to vehicle (solubility fold change) (ratio); higher = more soluble protein in presence of AMP-PNP
Summary of the method: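 Eight concentrations, 0.1 to 10 mM, were tested on Jurkat crude lysate for 10 min at room temperature and then 3 min at 37 °C, in three independent experiments. The lysate was solubilised with 0.8% NP40 and benzonase, ultracentrifuged, and the supernatant TMT-labelled for LC-MS/MS. Each value is the fold change against the detergent-processed vehicle in its own replicate, from vsn-normalised intensities.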

Sequence of UniProt P07195 (P07195 whole entry, looked up): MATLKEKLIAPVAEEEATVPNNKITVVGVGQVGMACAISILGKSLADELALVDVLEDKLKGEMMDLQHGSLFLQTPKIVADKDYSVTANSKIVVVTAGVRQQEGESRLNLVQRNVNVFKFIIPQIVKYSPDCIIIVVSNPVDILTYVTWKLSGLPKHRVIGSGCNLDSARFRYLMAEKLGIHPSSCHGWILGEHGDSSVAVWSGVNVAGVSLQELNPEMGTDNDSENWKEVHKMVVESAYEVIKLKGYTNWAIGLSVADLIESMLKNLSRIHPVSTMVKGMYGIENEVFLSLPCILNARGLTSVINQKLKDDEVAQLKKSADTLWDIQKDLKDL
Sequence of UniProt O94763 (O94763 whole entry): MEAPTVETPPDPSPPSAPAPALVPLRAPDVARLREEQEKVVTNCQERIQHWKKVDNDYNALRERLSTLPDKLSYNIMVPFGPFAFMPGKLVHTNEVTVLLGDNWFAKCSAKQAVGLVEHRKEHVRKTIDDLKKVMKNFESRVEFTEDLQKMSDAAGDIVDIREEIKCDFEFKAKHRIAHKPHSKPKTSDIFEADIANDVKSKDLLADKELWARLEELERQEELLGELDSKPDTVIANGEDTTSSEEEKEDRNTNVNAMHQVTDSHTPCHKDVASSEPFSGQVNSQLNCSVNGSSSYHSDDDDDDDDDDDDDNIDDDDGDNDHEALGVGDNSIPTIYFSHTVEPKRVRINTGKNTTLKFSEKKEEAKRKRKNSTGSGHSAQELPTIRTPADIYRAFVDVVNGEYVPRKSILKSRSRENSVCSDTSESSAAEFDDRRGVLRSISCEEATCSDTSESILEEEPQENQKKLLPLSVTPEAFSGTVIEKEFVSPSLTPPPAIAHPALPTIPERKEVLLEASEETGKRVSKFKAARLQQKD
Sequence of UniProt O95453 (O95453 whole entry): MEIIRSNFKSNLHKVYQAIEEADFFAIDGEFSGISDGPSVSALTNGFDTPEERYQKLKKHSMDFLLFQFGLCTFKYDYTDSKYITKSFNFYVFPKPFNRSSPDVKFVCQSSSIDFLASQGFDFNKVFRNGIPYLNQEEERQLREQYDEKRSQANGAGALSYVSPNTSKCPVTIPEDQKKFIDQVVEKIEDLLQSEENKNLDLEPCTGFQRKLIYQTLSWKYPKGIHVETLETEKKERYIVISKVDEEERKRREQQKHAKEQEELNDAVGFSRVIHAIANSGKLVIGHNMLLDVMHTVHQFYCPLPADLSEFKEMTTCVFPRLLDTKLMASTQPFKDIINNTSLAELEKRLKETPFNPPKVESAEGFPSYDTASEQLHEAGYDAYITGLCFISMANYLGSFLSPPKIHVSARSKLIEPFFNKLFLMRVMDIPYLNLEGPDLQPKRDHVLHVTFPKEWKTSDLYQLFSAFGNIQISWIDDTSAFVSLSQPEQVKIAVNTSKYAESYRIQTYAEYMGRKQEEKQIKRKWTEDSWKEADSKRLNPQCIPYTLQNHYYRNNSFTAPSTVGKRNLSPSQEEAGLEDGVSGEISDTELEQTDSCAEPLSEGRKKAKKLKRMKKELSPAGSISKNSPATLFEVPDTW
Sequence of UniProt P13984 (P13984 whole entry): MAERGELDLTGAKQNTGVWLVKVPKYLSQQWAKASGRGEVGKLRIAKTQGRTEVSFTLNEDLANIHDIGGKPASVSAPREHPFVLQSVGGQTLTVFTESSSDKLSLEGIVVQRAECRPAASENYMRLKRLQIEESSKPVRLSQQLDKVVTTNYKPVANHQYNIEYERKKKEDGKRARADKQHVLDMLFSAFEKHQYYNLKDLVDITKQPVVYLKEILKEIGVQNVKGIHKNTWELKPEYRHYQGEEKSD
Sequence of UniProt P28070 (P28070 whole entry): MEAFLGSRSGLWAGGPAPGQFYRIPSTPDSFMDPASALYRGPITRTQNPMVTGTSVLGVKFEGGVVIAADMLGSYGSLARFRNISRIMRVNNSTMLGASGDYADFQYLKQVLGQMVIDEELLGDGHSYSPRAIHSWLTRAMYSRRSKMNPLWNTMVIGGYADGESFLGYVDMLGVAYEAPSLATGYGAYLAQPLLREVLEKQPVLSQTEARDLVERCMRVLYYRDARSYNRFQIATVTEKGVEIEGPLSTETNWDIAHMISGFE
Sequence of UniProt Q12769 (Q12769 whole entry, one chain of several): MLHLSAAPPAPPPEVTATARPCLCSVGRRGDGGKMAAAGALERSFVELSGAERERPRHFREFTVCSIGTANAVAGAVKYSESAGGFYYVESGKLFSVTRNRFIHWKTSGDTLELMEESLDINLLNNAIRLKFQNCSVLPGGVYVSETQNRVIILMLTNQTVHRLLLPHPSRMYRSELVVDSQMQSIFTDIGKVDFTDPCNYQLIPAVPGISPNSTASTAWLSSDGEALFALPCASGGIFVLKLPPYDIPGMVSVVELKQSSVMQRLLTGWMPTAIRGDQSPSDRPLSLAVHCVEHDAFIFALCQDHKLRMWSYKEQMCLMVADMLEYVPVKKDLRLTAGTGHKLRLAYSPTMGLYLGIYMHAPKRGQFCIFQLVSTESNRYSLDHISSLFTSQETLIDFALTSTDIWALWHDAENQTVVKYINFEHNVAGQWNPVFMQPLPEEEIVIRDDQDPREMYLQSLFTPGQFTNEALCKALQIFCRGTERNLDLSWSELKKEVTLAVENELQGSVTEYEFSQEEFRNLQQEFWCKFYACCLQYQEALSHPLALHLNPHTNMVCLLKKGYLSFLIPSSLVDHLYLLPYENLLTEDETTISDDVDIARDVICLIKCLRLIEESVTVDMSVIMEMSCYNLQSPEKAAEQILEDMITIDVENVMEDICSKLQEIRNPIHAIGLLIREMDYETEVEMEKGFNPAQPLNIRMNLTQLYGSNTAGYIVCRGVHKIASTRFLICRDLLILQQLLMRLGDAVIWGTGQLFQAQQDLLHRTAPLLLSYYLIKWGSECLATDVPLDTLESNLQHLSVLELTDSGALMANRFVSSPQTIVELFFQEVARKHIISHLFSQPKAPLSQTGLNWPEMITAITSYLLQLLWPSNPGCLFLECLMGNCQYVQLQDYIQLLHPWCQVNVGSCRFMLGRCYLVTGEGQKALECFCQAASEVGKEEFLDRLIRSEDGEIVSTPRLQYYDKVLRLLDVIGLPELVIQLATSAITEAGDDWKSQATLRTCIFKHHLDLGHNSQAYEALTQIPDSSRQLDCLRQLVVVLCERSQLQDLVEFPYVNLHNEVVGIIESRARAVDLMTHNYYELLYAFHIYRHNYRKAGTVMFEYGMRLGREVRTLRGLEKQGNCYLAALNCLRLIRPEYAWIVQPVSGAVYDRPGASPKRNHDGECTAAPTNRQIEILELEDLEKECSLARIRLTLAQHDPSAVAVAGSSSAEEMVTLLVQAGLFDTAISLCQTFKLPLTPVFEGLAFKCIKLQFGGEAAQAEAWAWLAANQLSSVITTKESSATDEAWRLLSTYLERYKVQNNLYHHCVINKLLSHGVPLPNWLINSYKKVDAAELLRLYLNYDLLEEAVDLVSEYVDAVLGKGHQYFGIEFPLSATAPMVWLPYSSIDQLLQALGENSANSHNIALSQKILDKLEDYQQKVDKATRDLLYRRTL
Sequence of UniProt Q13200 (Q13200 whole entry): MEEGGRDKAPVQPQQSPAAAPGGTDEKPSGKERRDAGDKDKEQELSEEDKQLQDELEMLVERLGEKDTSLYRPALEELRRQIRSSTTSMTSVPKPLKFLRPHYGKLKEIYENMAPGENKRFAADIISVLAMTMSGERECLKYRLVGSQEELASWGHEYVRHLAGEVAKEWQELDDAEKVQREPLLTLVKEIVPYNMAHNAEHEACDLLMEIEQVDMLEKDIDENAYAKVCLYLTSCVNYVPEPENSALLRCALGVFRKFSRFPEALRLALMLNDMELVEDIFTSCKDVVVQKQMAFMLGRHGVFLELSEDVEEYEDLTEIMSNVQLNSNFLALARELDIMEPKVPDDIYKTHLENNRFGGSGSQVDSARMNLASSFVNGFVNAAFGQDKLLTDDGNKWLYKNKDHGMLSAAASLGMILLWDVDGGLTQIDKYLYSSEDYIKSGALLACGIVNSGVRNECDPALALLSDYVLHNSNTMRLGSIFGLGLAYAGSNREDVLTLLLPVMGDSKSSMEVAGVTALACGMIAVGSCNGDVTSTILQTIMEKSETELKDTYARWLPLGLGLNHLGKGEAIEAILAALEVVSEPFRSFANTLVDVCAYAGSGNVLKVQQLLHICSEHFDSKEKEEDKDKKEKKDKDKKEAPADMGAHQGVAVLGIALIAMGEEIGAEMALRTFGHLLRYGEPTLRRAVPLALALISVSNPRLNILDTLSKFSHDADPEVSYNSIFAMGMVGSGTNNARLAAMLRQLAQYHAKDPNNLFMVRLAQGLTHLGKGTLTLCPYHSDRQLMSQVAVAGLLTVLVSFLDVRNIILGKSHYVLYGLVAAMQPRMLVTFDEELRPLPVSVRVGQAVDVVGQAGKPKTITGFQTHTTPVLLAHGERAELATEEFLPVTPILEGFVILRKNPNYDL
Sequence of UniProt P30038 (P30038 whole entry): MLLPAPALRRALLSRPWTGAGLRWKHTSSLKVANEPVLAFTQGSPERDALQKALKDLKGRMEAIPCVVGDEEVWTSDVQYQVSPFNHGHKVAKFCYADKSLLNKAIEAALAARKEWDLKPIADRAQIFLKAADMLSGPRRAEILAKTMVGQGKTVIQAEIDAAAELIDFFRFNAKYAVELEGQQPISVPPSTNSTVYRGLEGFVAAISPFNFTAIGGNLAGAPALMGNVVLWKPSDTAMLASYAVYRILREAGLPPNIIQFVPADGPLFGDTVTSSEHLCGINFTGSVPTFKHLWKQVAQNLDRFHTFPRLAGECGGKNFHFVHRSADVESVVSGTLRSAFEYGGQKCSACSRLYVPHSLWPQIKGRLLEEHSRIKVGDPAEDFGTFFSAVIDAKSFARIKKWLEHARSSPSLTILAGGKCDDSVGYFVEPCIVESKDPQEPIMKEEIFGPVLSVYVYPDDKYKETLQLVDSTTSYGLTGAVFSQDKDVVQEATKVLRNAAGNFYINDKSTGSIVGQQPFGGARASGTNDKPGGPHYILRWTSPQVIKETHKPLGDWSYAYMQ
Sequence of UniProt P07108 (P07108 whole entry): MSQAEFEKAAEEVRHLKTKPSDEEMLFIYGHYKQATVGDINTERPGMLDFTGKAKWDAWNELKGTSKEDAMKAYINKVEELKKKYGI

Target	NP40-soluble protein abundance (concentration: 1mM)	NP40-soluble protein abundance (concentration: 2mM)	NP40-soluble protein abundance (concentration: 4mM)	NP40-soluble protein abundance (concentration: 6mM)	NP40-soluble protein abundance (concentration: 8mM)	NP40-soluble protein abundance (concentration: 10mM)
PSMD2 (UniProt Q13200)	0.891 ± 0.014	0.849 ± 0.068	0.854 ± 0.074	0.858 ± 0.087	0.851 ± 0.086	0.816 ± 0.12
HIST1H1E (UniProt P10412)	1.04 ± 0.06	1.15 ± 0.09	1.12 ± 0.05	1.25 ± 0.15	1.24 ± 0.23	1.56 ± 0.14
UniProt P41227|P41227-2	1.02 ± 0.036	1.07 ± 0.06	1.09 ± 0.03	1.15 ± 0.081	1.12 ± 0.052	1.18 ± 0.039
SLC2A1 (UniProt P11166)	1.015 ± 0.005	0.999 ± 0.042	1.02 ± 0.055	0.998 ± 0.029	1.01 ± 0.032	1.01 ± 0.053
UniProt Q12872|Q12872-2	1.04 ± 0.04	1.11 ± 0.061	1.12 ± 0.043	1.17 ± 0.097	1.2 ± 0.1	1.33 ± 0.1
UniProt P18433|P18433-2|P18433-3|P18433-4	1.029 ± 0.0089	1.03 ± 0.027	1.03 ± 0.032	0.987 ± 0.023	1.02 ± 0.018	1.03 ± 0.036
UniProt O95453|O95453-2|O95453-3	1.02 ± 0.018	0.975 ± 0.042	0.9979 ± 0.0039	0.991 ± 0.026	0.997 ± 0.016	0.968 ± 0.013
HNRNPH2 (UniProt P55795)	0.9889 ± 0.0045	0.934 ± 0.086	0.946 ± 0.028	0.947 ± 0.023	0.9566 ± 0.0082	0.908 ± 0.019
ARID4A (UniProt P29374)	1.06 ± 0.053	1.07 ± 0.039	1.07 ± 0.036	1.03 ± 0.031	1.01 ± 0.032	1.07 ± 0.033
UniProt P60228	1.04 ± 0.073	1.04 ± 0.077	1.1 ± 0.11	1.18 ± 0.12	1.24 ± 0.12	1.33 ± 0.2
UniProt P49750-3|P49750-4	1.07 ± 0.027	1.17 ± 0.077	1.17 ± 0.015	1.23 ± 0.065	1.25 ± 0.07	1.35 ± 0.085
CLPX (UniProt O76031)	0.957 ± 0.062	0.969 ± 0.062	0.955 ± 0.074	0.909 ± 0.08	0.886 ± 0.074	0.923 ± 0.078
UniProt Q12769|G3V198	1 ± 0.024	0.9518 ± 0.0046	0.9433 ± 0.006	0.9621 ± 0.0016	0.99281 ± 0.00096	0.991 ± 0.019
WDHD1 (UniProt O75717)	1.01 ± 0.021	0.996 ± 0.012	0.99 ± 0.015	0.963 ± 0.036	0.953 ± 0.016	0.937 ± 0.014
UniProt P17096|P17096-2	1.01 ± 0.076	1.19 ± 0.19	1.12 ± 0.047	1.29 ± 0.057	1.31 ± 0.088	1.74 ± 0.29
UniProt O94763	1.05 ± 0.048	1.13 ± 0.06	1.05 ± 0.05	1.02 ± 0.1	0.962 ± 0.063	1.02 ± 0.059
LCP2 (UniProt Q13094)	1.02 ± 0.027	1.05 ± 0.053	0.992 ± 0.034	0.98 ± 0.0097	0.955 ± 0.042	0.947 ± 0.061
PARP1 (UniProt P09874)	1.06 ± 0.018	1.09 ± 0.05	1.21 ± 0.016	1.39 ± 0.027	1.51 ± 0.071	1.59 ± 0.11
PSMB4 (UniProt P28070)	0.931 ± 0.043	0.905 ± 0.048	0.918 ± 0.096	0.971 ± 0.046	0.968 ± 0.071	1 ± 0.13
UniProt P62805	0.903 ± 0.073	0.951 ± 0.018	0.964 ± 0.046	1.12 ± 0.18	1.25 ± 0.16	1.52 ± 0.25
HIST1H1B (UniProt P16401)	1.052 ± 0.0074	1.18 ± 0.18	1.15 ± 0.11	1.27 ± 0.22	1.32 ± 0.21	1.59 ± 0.19

Target	NP40-soluble protein abundance (concentration: 1mM)	NP40-soluble protein abundance (concentration: 2mM)	NP40-soluble protein abundance (concentration: 4mM)	NP40-soluble protein abundance (concentration: 6mM)	NP40-soluble protein abundance (concentration: 8mM)	NP40-soluble protein abundance (concentration: 10mM)
GTF2F2 (UniProt P13984)	1 ± 0.011	1.06 ± 0.023	1.04 ± 0.019	1.07 ± 0.018	1.07 ± 0.015	1.103 ± 0.0083
UniProt Q02078-2|Q02078-4|Q02078-6|Q02078-5	1.0199 ± 0.0007	1.03 ± 0.017	1.023 ± 0.0072	0.98 ± 0.014	0.9784 ± 0.0097	0.98 ± 0.053
THOP1 (UniProt P52888)	0.938 ± 0.036	0.884 ± 0.095	0.924 ± 0.021	0.944 ± 0.034	0.942 ± 0.041	0.921 ± 0.028
TXLNA (UniProt P40222)	1.04 ± 0.059	1.17 ± 0.13	1.08 ± 0.14	1.21 ± 0.15	1.35 ± 0.046	1.2 ± 0.2
UniProt P15170-2|P15170-3|H3BSV8	0.993 ± 0.025	0.955 ± 0.035	0.96 ± 0.01	0.995 ± 0.012	0.964 ± 0.014	0.968 ± 0.043
DBI (UniProt P07108)	1.04 ± 0.064	1.06 ± 0.055	0.987 ± 0.015	0.96 ± 0.041	0.928 ± 0.025	0.997 ± 0.1
UniProt P56282|P56282-3|P56282-2	0.973 ± 0.03	0.933 ± 0.065	0.968 ± 0.026	0.952 ± 0.036	0.942 ± 0.041	0.951 ± 0.045
UQCRB (UniProt P14927)	0.9813 ± 0.003	1.07 ± 0.082	0.954 ± 0.025	0.969 ± 0.018	0.935 ± 0.0015	0.933 ± 0.023
ALDH4A1 (UniProt P30038)	0.99 ± 0.028	1.02 ± 0.016	0.977 ± 0.033	0.975 ± 0.023	0.938 ± 0.013	0.954 ± 0.02
FOXK1 (UniProt P85037)	0.999 ± 0.044	1.06 ± 0.086	1.01 ± 0.014	0.987 ± 0.015	0.9378 ± 0.0057	1.01 ± 0.02
UniProt P16383|P16383-2	1.05 ± 0.038	1.09 ± 0.044	1.101 ± 0.0092	1.08 ± 0.03	1.07 ± 0.033	1.097 ± 0.0024
UniProt P28331|P28331-2	0.972 ± 0.037	0.935 ± 0.081	0.954 ± 0.059	0.949 ± 0.055	0.938 ± 0.037	0.942 ± 0.086
TBL3 (UniProt Q12788)	1.07 ± 0.02	1.15 ± 0.05	1.21 ± 0.023	1.35 ± 0.027	1.46 ± 0.024	1.53 ± 0.075
FDFT1 (UniProt P37268)	0.993 ± 0.038	0.952 ± 0.027	0.991 ± 0.024	1.03 ± 0.1	1.05 ± 0.057	1.01 ± 0.078
UniProt P63279	0.993 ± 0.076	1.01 ± 0.076	1.01 ± 0.1	1.04 ± 0.12	1.12 ± 0.07	1.07 ± 0.066
UniProt P13807|P13807-2	0.947 ± 0.11	0.922 ± 0.065	0.895 ± 0.096	0.867 ± 0.14	0.876 ± 0.098	0.863 ± 0.16
SDHB (UniProt P21912)	0.976 ± 0.045	1 ± 0.056	0.987 ± 0.063	1.03 ± 0.079	1.02 ± 0.075	1.04 ± 0.052
LDHB (UniProt P07195)	1.01 ± 0.019	0.92 ± 0.025	0.947 ± 0.02	0.973 ± 0.036	0.969 ± 0.024	0.943 ± 0.013
UniProt P04049|P04049-2	1.03 ± 0.023	1.06 ± 0.037	1.07 ± 0.04	1.05 ± 0.036	1.06 ± 0.033	1.05 ± 0.032
UniProt Q02880|Q02880-2	1.56 ± 0.036	1.63 ± 0.041	1.77 ± 0.12	1.88 ± 0.19	1.95 ± 0.18	2.01 ± 0.25
UniProt P36639|P36639-2|P36639-3|P36639-4	1 ± 0.037	0.988 ± 0.059	1.09 ± 0.085	1.03 ± 0.022	1.07 ± 0.012	1.06 ± 0.065

— the supplement of paper PMC6411743
